In PMC7862700, “An all-to-all approach to the identification of sequence-specific readers for epigenetic DNA modifications on cytosine”:

Columns and labels:
Assay in all cases: DAPPL (digital affinity profiling via proximity ligation, sequencing); 10 mM Tris-HCl pH 7.5, 50 mM NaCl, 1 mM DTT, 4% glycerol, room temperature, 30 min; GST-TFs on glutathione beads, 16-mer random dsDNA library, 0.1% formaldehyde crosslink after washing; high values mean tight binding
[1] = target: T1, FLI1 (Homo sapiens, UniProt Q01543 1-452); details: protein: recombinant; tags: N-terminal GST; dsDNA, one strand shown
T1 sequence: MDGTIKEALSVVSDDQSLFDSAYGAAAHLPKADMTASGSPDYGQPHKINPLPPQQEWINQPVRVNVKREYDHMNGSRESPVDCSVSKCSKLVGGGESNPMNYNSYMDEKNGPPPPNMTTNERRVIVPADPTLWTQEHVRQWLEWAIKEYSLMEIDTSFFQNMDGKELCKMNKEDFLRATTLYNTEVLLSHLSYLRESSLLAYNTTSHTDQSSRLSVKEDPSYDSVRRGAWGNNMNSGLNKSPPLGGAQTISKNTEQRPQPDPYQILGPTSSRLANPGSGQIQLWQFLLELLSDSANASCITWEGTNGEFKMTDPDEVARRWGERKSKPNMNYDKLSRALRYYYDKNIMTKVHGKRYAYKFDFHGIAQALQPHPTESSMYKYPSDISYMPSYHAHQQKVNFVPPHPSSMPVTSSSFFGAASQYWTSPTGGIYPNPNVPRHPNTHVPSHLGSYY
How it was run: (§1)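 A tag-only sample was pooled with DNA-barcoded human transcription factors that had been expressed in yeast as GST fusions and captured on glutathione beads. The pools were incubated for 30 min at room temperature with 200 nmole of a random double-stranded 16-mer DNA library in Tris/NaCl/DTT/glycerol buffer, then washed, crosslinked with 0.1% formaldehyde, proximity-ligated (BsaI/T4 ligase, 1 h, 37 °C), PCR-amplified and sequenced on an Illumina NextSeq500. Binding signal is each hexamer's read frequency for a factor divided by its frequency for the tag-only sample.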

[2] = target: T2, ELK1 (Homo sapiens, UniProt P19419 1-428); details: protein: recombinant; tags: N-terminal GST; dsDNA, one strand shown
T2 sequence: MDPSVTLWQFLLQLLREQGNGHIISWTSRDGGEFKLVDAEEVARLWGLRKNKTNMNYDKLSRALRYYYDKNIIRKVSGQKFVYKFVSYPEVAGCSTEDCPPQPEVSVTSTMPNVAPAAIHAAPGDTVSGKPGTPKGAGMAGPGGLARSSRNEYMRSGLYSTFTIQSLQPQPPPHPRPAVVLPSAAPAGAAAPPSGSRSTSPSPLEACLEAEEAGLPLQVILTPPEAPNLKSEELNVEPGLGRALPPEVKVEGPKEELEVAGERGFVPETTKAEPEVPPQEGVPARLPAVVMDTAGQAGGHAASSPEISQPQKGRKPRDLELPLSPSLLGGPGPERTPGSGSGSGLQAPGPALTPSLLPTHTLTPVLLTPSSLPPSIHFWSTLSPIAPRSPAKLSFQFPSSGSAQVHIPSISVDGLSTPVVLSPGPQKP
How it was run: as §1

[3] = target: T3, ERG (Homo sapiens, UniProt P11308 1-479); details: protein: recombinant; tags: N-terminal GST; dsDNA, one strand shown
T3 sequence: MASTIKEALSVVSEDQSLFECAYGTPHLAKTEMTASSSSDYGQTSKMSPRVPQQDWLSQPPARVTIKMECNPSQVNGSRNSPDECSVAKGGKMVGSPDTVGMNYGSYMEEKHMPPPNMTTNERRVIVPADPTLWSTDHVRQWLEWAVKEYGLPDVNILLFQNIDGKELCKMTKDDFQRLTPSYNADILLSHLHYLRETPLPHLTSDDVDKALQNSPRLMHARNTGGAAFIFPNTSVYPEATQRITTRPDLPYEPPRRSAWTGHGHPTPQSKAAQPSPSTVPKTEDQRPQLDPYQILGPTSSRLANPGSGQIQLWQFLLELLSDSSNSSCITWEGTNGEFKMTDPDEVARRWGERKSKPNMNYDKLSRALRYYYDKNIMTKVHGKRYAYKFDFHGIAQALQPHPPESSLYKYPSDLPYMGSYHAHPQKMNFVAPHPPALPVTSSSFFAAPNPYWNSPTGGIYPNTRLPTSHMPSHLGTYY
How it was run: as §1

[4] = target: ELF1 (Homo sapiens, UniProt P32519 1-619); details: protein: recombinant; tags: N-terminal GST; dsDNA, one strand shown
How it was run: as §1

[5] = target: T4, EHF (Homo sapiens, UniProt Q9NZC4 1-300); details: protein: recombinant; tags: N-terminal GST; dsDNA, one strand shown
T4 sequence: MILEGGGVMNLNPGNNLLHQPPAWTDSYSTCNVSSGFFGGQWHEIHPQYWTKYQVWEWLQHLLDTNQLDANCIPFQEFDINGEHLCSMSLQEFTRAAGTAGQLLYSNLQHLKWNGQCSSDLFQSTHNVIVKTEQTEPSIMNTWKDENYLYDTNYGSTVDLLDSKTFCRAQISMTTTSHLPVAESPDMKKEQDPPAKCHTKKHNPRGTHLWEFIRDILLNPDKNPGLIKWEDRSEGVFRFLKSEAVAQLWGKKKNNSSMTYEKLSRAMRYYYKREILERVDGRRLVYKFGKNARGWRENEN
How it was run: as §1

[6] = target: SPI1 (Homo sapiens, UniProt P17947 1-270); details: protein: recombinant; tags: N-terminal GST; dsDNA, one strand shown
How it was run: as §1

[7] = target: SPIB (Homo sapiens, UniProt Q01892 1-262); details: protein: recombinant; tags: N-terminal GST; dsDNA, one strand shown
How it was run: as §1

[8] = target: T5, ELK3 (Homo sapiens, UniProt P41970 1-407); details: protein: recombinant; tags: N-terminal GST; dsDNA, one strand shown
T5 sequence: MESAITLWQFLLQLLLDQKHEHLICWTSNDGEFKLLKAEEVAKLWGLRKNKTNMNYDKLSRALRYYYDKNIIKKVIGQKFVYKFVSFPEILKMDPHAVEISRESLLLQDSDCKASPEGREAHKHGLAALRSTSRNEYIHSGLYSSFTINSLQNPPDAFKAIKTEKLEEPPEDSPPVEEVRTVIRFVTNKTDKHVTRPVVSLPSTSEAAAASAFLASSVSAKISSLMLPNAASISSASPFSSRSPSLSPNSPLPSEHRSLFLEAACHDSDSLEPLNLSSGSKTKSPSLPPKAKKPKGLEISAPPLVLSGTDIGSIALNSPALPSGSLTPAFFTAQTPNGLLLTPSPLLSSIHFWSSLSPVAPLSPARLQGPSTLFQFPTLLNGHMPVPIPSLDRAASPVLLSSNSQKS
How it was run: as §1

[9] = target: T6, FEV (Homo sapiens, UniProt Q99581 1-238); details: protein: recombinant; tags: N-terminal GST; dsDNA, one strand shown
T6 sequence: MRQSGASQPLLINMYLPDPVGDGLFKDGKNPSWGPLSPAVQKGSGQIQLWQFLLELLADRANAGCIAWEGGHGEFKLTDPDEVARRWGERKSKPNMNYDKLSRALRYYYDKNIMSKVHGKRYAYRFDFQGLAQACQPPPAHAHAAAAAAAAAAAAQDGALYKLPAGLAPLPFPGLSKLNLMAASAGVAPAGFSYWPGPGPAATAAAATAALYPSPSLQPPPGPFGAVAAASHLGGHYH
How it was run: as §1

[10] = target: ETV5 (Homo sapiens, UniProt P41161 1-510); details: protein: recombinant; tags: N-terminal GST; dsDNA, one strand shown
How it was run: as §1

[11] = target: HSF1 (Homo sapiens, UniProt Q00613 1-529); details: protein: recombinant; tags: N-terminal GST; chain copies: 3; dsDNA, one strand shown
How it was run: as §1

[12] = target: ELF4 (Homo sapiens, UniProt Q99607 1-663); details: protein: recombinant; tags: N-terminal GST; dsDNA, one strand shown
How it was run: as §1

[13] = target: T7, ELK4 (Homo sapiens, UniProt P28324-2 1-405); details: protein: recombinant; tags: N-terminal GST; dsDNA, one strand shown
T7 sequence: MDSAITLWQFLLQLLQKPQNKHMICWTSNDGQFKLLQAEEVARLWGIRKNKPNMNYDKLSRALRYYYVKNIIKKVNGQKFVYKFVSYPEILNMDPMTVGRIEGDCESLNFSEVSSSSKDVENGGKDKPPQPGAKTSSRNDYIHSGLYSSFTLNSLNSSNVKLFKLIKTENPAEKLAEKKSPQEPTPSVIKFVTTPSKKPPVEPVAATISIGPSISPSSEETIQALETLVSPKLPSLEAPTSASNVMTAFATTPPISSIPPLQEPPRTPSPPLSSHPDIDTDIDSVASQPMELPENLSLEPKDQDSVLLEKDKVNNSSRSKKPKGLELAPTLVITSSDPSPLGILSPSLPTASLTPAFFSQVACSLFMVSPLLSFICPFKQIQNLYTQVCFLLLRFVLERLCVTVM
How it was run: as §1

[14] = target: T8, ETV2 (Homo sapiens, UniProt O00321 1-342); details: protein: recombinant; tags: N-terminal GST; dsDNA, one strand shown
T8 sequence: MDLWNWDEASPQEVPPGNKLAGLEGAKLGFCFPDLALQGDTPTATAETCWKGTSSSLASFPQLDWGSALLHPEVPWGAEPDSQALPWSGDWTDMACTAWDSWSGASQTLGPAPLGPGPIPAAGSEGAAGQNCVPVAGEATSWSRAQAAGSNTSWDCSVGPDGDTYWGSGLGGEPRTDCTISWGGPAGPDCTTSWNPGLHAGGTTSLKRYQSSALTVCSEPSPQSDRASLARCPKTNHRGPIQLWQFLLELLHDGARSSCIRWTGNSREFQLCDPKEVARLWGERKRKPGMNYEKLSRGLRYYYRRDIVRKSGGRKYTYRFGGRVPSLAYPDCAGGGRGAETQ
How it was run: as §1

[15] = target: T9, ELF3 (Homo sapiens, UniProt P78545 1-371); details: protein: recombinant; tags: N-terminal GST; dsDNA, one strand shown
T9 sequence: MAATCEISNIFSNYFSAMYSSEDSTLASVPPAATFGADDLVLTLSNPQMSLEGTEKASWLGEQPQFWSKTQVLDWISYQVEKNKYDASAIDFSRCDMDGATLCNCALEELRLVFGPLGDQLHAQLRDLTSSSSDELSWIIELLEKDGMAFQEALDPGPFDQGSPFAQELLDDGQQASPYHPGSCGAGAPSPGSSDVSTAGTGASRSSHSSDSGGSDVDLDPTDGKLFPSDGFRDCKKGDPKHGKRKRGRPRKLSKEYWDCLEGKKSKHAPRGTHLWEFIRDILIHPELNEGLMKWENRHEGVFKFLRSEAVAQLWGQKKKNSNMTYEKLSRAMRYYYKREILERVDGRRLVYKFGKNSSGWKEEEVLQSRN
How it was run: as §1

[16] = target: CRX (Homo sapiens, UniProt O43186 1-299); details: protein: recombinant; tags: N-terminal GST; dsDNA, one strand shown
How it was run: as §1

[17] = target: ETV1 (Homo sapiens, UniProt P50549 1-477); details: protein: recombinant; tags: N-terminal GST; dsDNA, one strand shown
How it was run: as §1

[18] = target: T10, GABPA (Homo sapiens, UniProt Q06546 1-454); details: protein: recombinant; tags: N-terminal GST; dsDNA, one strand shown
T10 sequence: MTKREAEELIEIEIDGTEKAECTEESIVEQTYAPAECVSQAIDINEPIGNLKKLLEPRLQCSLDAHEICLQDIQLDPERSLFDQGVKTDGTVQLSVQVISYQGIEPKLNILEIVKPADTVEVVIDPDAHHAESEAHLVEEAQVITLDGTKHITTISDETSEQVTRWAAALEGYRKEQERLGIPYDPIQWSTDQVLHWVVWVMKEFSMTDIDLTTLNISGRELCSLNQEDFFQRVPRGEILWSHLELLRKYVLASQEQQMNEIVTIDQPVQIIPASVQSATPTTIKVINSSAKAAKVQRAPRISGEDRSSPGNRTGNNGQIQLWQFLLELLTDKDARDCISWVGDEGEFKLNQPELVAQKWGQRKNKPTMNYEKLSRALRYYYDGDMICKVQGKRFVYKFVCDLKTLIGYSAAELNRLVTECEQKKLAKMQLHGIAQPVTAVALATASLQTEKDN
How it was run: as §1

CRX, sequence (O43186 whole entry): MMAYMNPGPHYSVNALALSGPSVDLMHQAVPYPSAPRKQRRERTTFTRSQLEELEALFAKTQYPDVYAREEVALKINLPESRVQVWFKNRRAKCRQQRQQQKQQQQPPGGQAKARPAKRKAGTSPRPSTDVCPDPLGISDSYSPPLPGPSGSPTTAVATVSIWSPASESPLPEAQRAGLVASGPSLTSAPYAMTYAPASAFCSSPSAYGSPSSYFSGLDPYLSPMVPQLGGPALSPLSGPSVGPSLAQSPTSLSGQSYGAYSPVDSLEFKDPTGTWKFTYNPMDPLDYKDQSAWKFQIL
ETV1, sequence (P50549 whole entry): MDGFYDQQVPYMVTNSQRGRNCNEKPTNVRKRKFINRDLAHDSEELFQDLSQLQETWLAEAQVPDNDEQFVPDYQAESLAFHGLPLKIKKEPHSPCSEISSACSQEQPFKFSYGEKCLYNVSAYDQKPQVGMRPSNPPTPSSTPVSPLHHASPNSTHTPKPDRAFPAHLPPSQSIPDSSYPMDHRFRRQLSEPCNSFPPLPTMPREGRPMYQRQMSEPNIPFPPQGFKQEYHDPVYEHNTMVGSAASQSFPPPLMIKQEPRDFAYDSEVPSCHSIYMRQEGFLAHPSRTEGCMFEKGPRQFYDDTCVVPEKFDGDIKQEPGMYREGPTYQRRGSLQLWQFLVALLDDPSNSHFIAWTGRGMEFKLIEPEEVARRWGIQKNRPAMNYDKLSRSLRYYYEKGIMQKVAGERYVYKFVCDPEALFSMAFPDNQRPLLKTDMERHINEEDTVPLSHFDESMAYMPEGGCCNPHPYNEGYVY
ELF1, sequence (P32519 whole entry): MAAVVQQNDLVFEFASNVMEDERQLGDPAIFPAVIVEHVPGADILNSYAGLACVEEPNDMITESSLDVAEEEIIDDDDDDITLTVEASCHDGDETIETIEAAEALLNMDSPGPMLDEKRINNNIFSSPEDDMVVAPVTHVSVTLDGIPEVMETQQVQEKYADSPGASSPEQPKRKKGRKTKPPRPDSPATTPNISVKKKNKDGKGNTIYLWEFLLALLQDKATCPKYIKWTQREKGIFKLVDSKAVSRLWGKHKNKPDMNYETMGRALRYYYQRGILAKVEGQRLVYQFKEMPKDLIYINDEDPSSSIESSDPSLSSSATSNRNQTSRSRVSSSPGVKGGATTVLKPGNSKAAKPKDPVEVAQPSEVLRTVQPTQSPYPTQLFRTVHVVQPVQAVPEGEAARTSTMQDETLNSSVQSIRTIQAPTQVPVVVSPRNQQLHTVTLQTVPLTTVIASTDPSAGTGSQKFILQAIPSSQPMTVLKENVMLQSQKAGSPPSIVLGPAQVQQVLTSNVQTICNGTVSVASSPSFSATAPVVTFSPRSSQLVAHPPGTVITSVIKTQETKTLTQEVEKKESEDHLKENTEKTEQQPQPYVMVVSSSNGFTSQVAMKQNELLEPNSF
HSF1, sequence (Q00613 whole entry): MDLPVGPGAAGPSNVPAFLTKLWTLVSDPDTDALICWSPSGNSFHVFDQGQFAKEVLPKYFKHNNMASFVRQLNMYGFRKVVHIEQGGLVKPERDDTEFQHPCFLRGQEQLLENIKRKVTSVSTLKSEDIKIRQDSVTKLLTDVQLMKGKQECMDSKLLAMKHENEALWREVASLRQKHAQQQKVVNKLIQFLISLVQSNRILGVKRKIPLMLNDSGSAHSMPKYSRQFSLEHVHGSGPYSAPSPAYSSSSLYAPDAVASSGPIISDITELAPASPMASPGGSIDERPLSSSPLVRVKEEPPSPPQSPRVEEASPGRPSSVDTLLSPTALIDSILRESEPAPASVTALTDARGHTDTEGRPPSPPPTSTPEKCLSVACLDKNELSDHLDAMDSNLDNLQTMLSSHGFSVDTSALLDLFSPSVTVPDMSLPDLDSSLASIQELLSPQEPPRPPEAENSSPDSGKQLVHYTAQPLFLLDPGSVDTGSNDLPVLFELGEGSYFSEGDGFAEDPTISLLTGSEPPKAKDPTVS
ETV5, sequence (P41161 whole entry): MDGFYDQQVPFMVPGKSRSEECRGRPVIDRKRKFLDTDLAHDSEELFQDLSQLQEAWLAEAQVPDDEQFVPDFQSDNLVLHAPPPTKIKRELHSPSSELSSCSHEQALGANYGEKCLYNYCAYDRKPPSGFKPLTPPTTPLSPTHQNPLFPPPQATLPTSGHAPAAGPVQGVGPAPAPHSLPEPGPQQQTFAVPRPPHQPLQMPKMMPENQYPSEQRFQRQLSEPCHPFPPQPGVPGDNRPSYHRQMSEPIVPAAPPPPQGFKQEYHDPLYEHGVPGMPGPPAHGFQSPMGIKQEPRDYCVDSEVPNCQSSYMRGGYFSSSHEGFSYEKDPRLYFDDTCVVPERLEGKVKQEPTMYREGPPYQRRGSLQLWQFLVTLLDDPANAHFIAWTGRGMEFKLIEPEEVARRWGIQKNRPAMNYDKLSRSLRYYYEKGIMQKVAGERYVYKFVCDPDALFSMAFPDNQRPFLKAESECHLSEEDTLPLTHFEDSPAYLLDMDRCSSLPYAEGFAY
SPIB, sequence (Q01892 whole entry): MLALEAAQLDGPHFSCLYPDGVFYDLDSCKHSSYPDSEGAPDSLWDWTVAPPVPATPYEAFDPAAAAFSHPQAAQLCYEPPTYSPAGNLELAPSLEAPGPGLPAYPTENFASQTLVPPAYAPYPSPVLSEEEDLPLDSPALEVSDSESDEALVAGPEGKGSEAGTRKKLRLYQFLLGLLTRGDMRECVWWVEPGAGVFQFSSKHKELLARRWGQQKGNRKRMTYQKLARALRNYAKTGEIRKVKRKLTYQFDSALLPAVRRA
ELF4, sequence (Q99607 whole entry): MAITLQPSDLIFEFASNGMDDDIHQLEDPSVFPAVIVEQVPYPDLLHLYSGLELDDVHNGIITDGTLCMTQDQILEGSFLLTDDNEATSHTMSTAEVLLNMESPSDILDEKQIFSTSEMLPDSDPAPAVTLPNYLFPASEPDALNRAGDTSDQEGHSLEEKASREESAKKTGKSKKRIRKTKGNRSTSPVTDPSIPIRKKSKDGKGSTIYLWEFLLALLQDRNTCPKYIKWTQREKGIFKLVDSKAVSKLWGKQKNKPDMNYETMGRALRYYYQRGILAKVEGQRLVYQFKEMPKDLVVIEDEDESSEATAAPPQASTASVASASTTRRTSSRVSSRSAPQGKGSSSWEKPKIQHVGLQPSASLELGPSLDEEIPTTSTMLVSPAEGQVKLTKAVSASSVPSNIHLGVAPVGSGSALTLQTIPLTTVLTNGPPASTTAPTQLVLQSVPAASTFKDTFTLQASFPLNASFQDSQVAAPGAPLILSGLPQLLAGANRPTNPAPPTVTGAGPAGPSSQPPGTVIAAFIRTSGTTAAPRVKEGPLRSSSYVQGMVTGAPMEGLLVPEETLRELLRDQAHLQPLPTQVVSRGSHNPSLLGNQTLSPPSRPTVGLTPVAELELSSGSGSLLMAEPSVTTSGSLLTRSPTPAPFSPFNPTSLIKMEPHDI

Sequence	binding signal [1]	binding signal [2]	binding signal [3]	binding signal [4]	binding signal [5]	binding signal [6]	binding signal [7]	binding signal [8]	binding signal [9]	binding signal [10]	binding signal [11]	binding signal [12]	binding signal [13]	binding signal [14]	binding signal [15]	binding signal [16]	binding signal [17]	binding signal [18]
TAACAG	1.06 fold enrichment (6-mer frequency, TF over GST control)	1.05 fold enrichment (6-mer frequency, TF over GST control)	1.01 fold enrichment (6-mer frequency, TF over GST control)	1.09 fold enrichment (6-mer frequency, TF over GST control)	1.07 fold enrichment (6-mer frequency, TF over GST control)	1.11 fold enrichment (6-mer frequency, TF over GST control)	1.09 fold enrichment (6-mer frequency, TF over GST control)	1.07 fold enrichment (6-mer frequency, TF over GST control)	1.05 fold enrichment (6-mer frequency, TF over GST control)	1.04 fold enrichment (6-mer frequency, TF over GST control)	1.02 fold enrichment (6-mer frequency, TF over GST control)	1.09 fold enrichment (6-mer frequency, TF over GST control)	1.12 fold enrichment (6-mer frequency, TF over GST control)	1.02 fold enrichment (6-mer frequency, TF over GST control)	1.09 fold enrichment (6-mer frequency, TF over GST control)	1.3 fold enrichment (6-mer frequency, TF over GST control)	1.09 fold enrichment (6-mer frequency, TF over GST control)	
AAGGTA	1.1 fold enrichment (6-mer frequency, TF over GST control)	1.08 fold enrichment (6-mer frequency, TF over GST control)	1.05 fold enrichment (6-mer frequency, TF over GST control)	1.13 fold enrichment (6-mer frequency, TF over GST control)	1.1 fold enrichment (6-mer frequency, TF over GST control)	1.07 fold enrichment (6-mer frequency, TF over GST control)	1.05 fold enrichment (6-mer frequency, TF over GST control)	1.09 fold enrichment (6-mer frequency, TF over GST control)	1.02 fold enrichment (6-mer frequency, TF over GST control)	1.11 fold enrichment (6-mer frequency, TF over GST control)	1.11 fold enrichment (6-mer frequency, TF over GST control)	1.1 fold enrichment (6-mer frequency, TF over GST control)	1.14 fold enrichment (6-mer frequency, TF over GST control)	1.07 fold enrichment (6-mer frequency, TF over GST control)	1.16 fold enrichment (6-mer frequency, TF over GST control)	1.05 fold enrichment (6-mer frequency, TF over GST control)	1.11 fold enrichment (6-mer frequency, TF over GST control)	1.18 fold enrichment (6-mer frequency, TF over GST control)
